Screening results: PubChem BioAssay, National Center for Advancing Translational Sciences (NCATS)
ClpP mod – qHTS Assay for Activators of ClpP; ATP-dependent Clp protease proteolytic subunit (Bacillus subtilis (strain 168)), P80244; purified B. subtilis ClpP, FRET peptide cleavage, 20 min; Potency, µM (highest dose often 57.5 µM), without a hit: at the highest dose activity change, negative = active; 340,000 tested, 1.9% active; AID 651965, 2013; active = well fitted falling curve with a large enough effect; inconclusive = small, poorly fitted or top-dose-only effect; inactive = no such curve, though single readings can be large or run the other way; note: potency is the fitted concentration of half-maximal effect; the source files actives as falling curves though it sought activators and does not explain the sign; nearly all actives have a fitted effect of over 65% in size
Target sequence (P80244 whole entry, looked up): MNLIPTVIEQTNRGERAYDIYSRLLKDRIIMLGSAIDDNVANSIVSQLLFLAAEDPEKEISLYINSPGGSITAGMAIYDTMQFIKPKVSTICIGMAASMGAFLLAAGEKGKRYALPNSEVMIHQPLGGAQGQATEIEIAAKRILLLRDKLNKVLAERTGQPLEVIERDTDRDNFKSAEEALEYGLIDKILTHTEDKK
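FRET quenching reversal measured ClpP activation: 10 microg/mL B. subtilis ClpP at pH 8 with the FRET-FV decapeptide, read at 430 nm after 320 nm excitation. The 20-min minus 0-min signal was scaled between DMSO/no-enzyme wells and ADEP (5.8 microM final).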
DRD3 agonist – qHTS of D3 Dopamine Receptor Agonist: qHTS. max activation, %. D(3) dopamine receptor (Homo sapiens), P35462. D3R DiscoveRx beta-arrestin cells, luminescence, 90 min. 410,000 tested, 0.58% active; in the data active = max activation above about 30%; note: 0% is about no effect
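Agonist mode: compounds and dopamine controls were applied to plated cells for 90 min at 37 degrees C after an overnight attachment at 1500 cells/well. Luminescent read-out followed 30 - 60 minutes at room temperature with DiscoveRx detection reagent.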
DT40 TDP1 no CPT – qHTS for Inhibitors of human tyrosyl-DNA phosphodiesterase 1 (TDP1): qHTS in cells in absence of CPT. Potency, µM (titrated, usually from 46.2 µM), inactives show at the highest dose activity change, negative = growth inhibition, usual class: inhibitors. AID 686978, 2013. DT40 Tdp1-/- hTDP1 cells, no CPT, ATP luminescence, 48 h. 420,000 tested, 15% active; note: potency is the fitted concentration of half-maximal effect; % is set by controls: 0 for no effect and ±100 for the full control effect; nearly all actives have a fitted effect of over 55% in size
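Seeded 400 DT40-hTDP1 cells/well (vehicle DMSO, no 20 nM CPT); pinned compounds; ≥48 hr at 37 °C; CellTiter-Glo luminescence as viability measure.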
IL1B secr inh – qHTS for Inhibitors of Inflammasome Signaling: IL-1-beta AlphaLISA Primary Screen; THP-1 LPS/ATP IL-1B secretion, AlphaLISA, 16 h; stronger effect = lower value; activity change, % at 57.5 µM; 360,000 tested, 4.7% active; AID 743279, 2014; in the data active = activity change below about -50%; inconclusive = mostly about -30% to -49%; note: % is set by controls: 0 for no effect and ±100 for the full control effect
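THP-1 cells pretreated 1 hr with compounds (up to 57.5 uM final), then stimulated with LPS (250 ng/mL final) plus ATP (1.25 mM final); secreted IL-1B measured by AlphaLISA after 16 hr, decreased signal indicating inhibition.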
DT40 TDP1 CPT – qHTS for Inhibitors of human tyrosyl-DNA phosphodiesterase 1 (TDP1): qHTS in cells in presence of CPT | chicken DT40 Tdp1-/-;hTDP1 cells + 20 nM CPT, ATP luminescence, 48 h | Potency, µM (doses to about 46.2 µM), for the others: top-dose activity change, negative = growth inhibition, actives largely listed as inhibitors | 420,000 tested, 12% active; note: potency is the fitted concentration of half-maximal effect; % is set by controls: 0 for no effect and ±100 for the full control effect; nearly all actives have a fitted effect of over 55% in size
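Chicken DT40 Tdp1-/- cells complemented with human TDP1, 400 cells/well, exposed to compounds plus 20 nM camptothecin for at least 48 h at 37 C; viability read as ATP content by CellTiter-Glo luminescence.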
DRD3 antagonist – qHTS of D3 Dopamine Receptor Antagonist: qHTS | D(3) dopamine receptor (Homo sapiens), P35462 | D3R cells, DiscoveRx beta-arrestin luminescence, antagonist mode; stronger effect = lower value | max response, negative = inhibition, % | 360,000 tested, 2.5% active | AID 652054, 2013; in the data active = max response below about -50%; inconclusive = no clear call, values can overlap the other calls; note: % is set by controls: 0 for no effect and ±100 for the full control effect
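Cells expressing the human receptor were seeded at 1500 cells/well, incubated overnight at 37 degrees C in 5% CO2, then exposed to library compounds with dopamine controls for 90 minutes at 37 degrees C before luminescent detection.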
* marks the source's active call; other numbers are inactive results; ? = inconclusive; nt = no result shown; [ ] = dose if it differs, or a comment. Rows were chosen to be rich in hits. Some 21% of all compounds tested hit in one or more screens of this group. Unless noted, calls come from the whole dose curve; as a rule, active = well fitted inhibition curve with a large enough effect; inconclusive = small, poorly fitted or top-dose-only effect; inactive = flat fitted curve, though single readings scatter.

SMILES	ClpP mod	DRD3 agonist	DT40 TDP1 no CPT	IL1B secr inh	DT40 TDP1 CPT	DRD3 antagonist
COc1ccc(C(C)=O)cc1COC(=O)c1ccc2c(c1)OCCO2	-0.1%	-4.3	9.9%	19.3	-3.1%	10.1
Cc1cc(C)cc(N(CC(=O)N/N=C/c2ccncc2)S(=O)(=O)c2ccccc2)c1	6.31µM*	-2.5	-27.2%	-54.0*	-26.8%	-5.4
Cc1ccc(S(=O)(=O)n2cccc2/C=C/[N+](=O)[O-])cc1	1.0%	0.3	2.91µM*	?	2.91µM*	-22.1
O=C1Nc2ccccc2C(=O)N(C2CCCC2)C1C(=O)NC1CC1 (configuration not stated)	-0.8%	8.7	5.7%	-5.9	-4.8%	6.5
COc1ccc(CCNC(=O)C(=O)NCCC2CCCCN2S(=O)(=O)c2ccccc2)cc1 (configuration not stated)	-2.2%	-13.0	23.1µM*	8.9	23.1µM*	-7.5
O=C(O)/C=C/C(=O)Nc1ccccc1-c1ccccc1	25.1µM*	-6.8	10.3µM*	-15.2	8.2µM*	-17.8
COc1ccc(OC)c(C=Cc2ccc([N+](=O)[O-])cc2)c1	-3.7%	-7.9	?	-15.5	-11.9%	-18.3
COc1ccccc1-c1cc(C(=O)NCc2cccs2)no1	?	-8.5	-24.9%	28.6	-17.9%	?
Oc1ccc(C=Nc2ccccc2-c2nc3ccccc3[nH]2)c(O)c1	-0.6%	-6.1	-0.6%	-19.7	-19.4%	8.1
CCOc1ccc(CNCCN2CCCC2)cc1	nt	-24.2	20.6µM*	-15.4	?	-11.3
Cc1ccccc1Cn1nc(C)c(NC(=O)/C=C/c2cnn(C)c2)c1C	-3.6%	5.9	?	-3.7	-9.7%	4.8
COc1ccc(-c2csc(NCc3ccco3)n2)cc1C	0.6%	-6.8	?	-51.7*	-27.0%	0.0
O=C1CCN(Cc2ccccc2)N1	0.2%	-5.8	38.9%	3.4	-16.2%	-9.1
O=C1c2ccccc2C(Nc2ccc(S(=O)(=O)N3CCCCCC3)cc2)N1Cc1ccco1 (configuration not stated)	-0.7%	4.0	16.4µM*	-3.7	20.6µM*	16.9
COc1ccc2c(c1)-c1nc(NC(=O)c3ccccc3F)sc1CC2	35.5µM*	14.3	?	nt	?	nt
Cc1ccc(-n2cccc2C(=S)N=P(N(C)C)(N(C)C)N(C)C)cc1	-1.9%	-10.4	1.64µM*	-59.2*	2.06µM*	-22.9
O=C(Oc1ccccc1)N1CCC2(CCCN(c3ccccc3)C2)CC1	nt	nt	-19.6%	nt	0.4%	nt
Cc1cnc(-n2ncc(C(=O)NCCc3ccccn3)c2C)nc1-c1ccc(F)cc1	nt	nt	?	nt	2.7%[9.04 µM]	nt
CCOc1ccc(-c2ccc(NS(=O)(=O)c3cc(C)ccc3OC)cc2)nn1	4.0%	3.2	23.1µM*	nt	13µM*	nt
Clc1ccc(OCc2nnc3n2N=C(c2ccc4c(c2)OCCO4)CS3)c(Cl)c1	-0.1%	0.6	11.6µM*	4.3	9.2µM*	?
CC(Oc1ccc(Cl)cc1Cl)C(=O)N/N=C1\CCCc2ccccc21 (configuration not stated)	-0.8%	3.1	25.9µM*	14.7	?	26.2
O=C(N/N=C/c1ccccc1)c1ccc(N2CCOCC2)c([N+](=O)[O-])c1	0.8%	3.0	-1.0%	-1.8	-13.8%	14.0
